Source: PubChem
Only some compounds are listed: those with a hit (about 19% of all), similar ones and a draw of the others.
TDP1 cell CPT: growth inhibition of DT40 Tdp1-/-;hTDP1 cells with camptothecin (screen for TDP1 inhibitors); chicken DT40 Tdp1-/-;hTDP1 cells + 20 nM CPT, ATP luminescence, 48 h; Potency, µM (top dose mostly 46.2 µM), actives largely listed as inhibitors; 420,000 tested, 12% active; also: nearly all actives have a fitted effect of over 55% in size
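Chicken DT40 Tdp1-/- cells stably complemented with human TDP1 were seeded at 400 cells/well in medium containing 20 nM camptothecin, exposed to pin-transferred compounds, and grown at 37 °C for at least 48 hr. Viability was read as ATP luminescence.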
TDP1 cell noCPT: qHTS for Inhibitors of human tyrosyl-DNA phosphodiesterase 1 (TDP1): qHTS in cells in absence of CPT | DT40 Tdp1-/- hTDP1 cells, no CPT, ATP luminescence, 48 h | Potency, µM (highest dose often 46.2 µM), hits mostly inhibitors | AID 686978, 2013 | 420,000 tested, 15% active; also: nearly all actives have a fitted effect of over 55% in size
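A cellular qHTS used chicken DT40 cells lacking endogenous Tdp1 but carrying stably transfected human TDP1. Compounds were applied without camptothecin, and cell growth kinetics were judged by ATP-dependent luminescence after ≥48 hr.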
HT1080-NT tox: kills 2HG-producing HT-1080-NT fibrosarcoma cells. AID 686970. Potency, µM (doses to about 46.1 µM), most hits filed as cytotoxic. 360,000 tested, 1.6% active. HT-1080-NT fibrosarcoma viability, CellTiter-Glo ATP luminescence, 48 h;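 also: NT is the 2HG producing partner of a matched IDH1 knockdown line; nearly all actives have a fitted effect of over 55% in size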
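Fibrosarcoma NT cells, 750 per well in 5% FBS RPMI, were exposed to compound for 48 hours. Viability: CellTiter-Glo luminescence.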
HT1080 IDH1KD tx: kills HT-1080 cells with IDH1 knockdown; HT-1080 IDH1 knockdown viability, ATP luminescence, 48 h; Potency, µM (top dose mostly 46.1 µM), usual class: cytotoxic; 360,000 tested, 2% active
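Luminescent ATP read-out (CellTiter-Glo, 10 min at room temperature) after 48 h compound exposure at 37 °C gave viability of IDH1-knockdown HT-1080 cells. Activity was normalised to DMSO and cell-free wells, then fitted as concentration-response curves.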
KB-V1 cytotox: KB-V1 MDR subline cytotoxicity; KB-V1 MDR cells viability, CellTiter-Glo, 72 h; Potency, µM (highest dose often 46.1 µM), hits mostly cytotoxic; 400,000 tested, 3.4% active; also: nearly all actives have a fitted effect of over 60% in size
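Compound-treated KB-V1 multidrug-resistant cells, 72 h, 37 degrees C; viability by CellTiter-Glo. Fitted qHTS curves give the values.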
KB-3-1 tox: KB-3-1 parental cell cytotoxicity; KB-3-1 viability, CellTiter-Glo ATP luminescence, 72 h; Potency, µM (series often up to 46.1 µM), usual class: cytotoxic; 400,000 tested, 1.4% active; AID 1347075; also: nearly all actives have a fitted effect of over 60% in size
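Luminescent ATP read-out (CellTiter-Glo) measures survival of drug-naive KB-3-1 cells after 72 h compound exposure at 37 °C. Titration series was screened from lowest to highest concentration, with DMSO vehicle plates as background controls.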
Numbers stand for hits; – = inactive; ? = inconclusive; · = no result given; [ ] = another dose, or the depositor's remark. Calls follow the shape of the dose curve; as a rule, active = well fitted curve in the direction sought with a large enough effect; inconclusive = small, poorly fitted or top-dose-only effect, or another doubt; inactive = no such curve, though single readings can be large; an effect the other way counts as inactive or inconclusive.

SMILES	TDP1 cell CPT	TDP1 cell noCPT	HT1080-NT tox	HT1080 IDH1KD tx	KB-V1 cytotox	KB-3-1 tox
CNC(=O)C(=O)N/N=C/c1cccnc1	–	–	–	–	?	–
N#CC(C#N)=C1C=CC=CN1/C(=C\c1ccccc1)C(=O)c1cccs1	1.03µM	3.66µM	–	–	?	–
CC(=O)N1CCc2c(sc(NC(=O)c3ccc([N+](=O)[O-])o3)c2C(N)=O)C1	3.7µM	7.3µM	6.5µM	5.8µM	–	–
COc1ccc(C(=O)NCc2nnc(SCC(=O)NO)n2Cc2ccccc2)cc1	18.4µM	?	–	–	–	–
O=C(CCCc1nc(-c2ccco2)no1)Nc1ccccc1[N+](=O)[O-]	–	–	·	·	·	·
CC(C)(C)CN1CCN(Cc2c[nH]c3ccccc23)CC1CCO (stereo unspecified)	8.2µM	8.2µM	–	–	–	–
CC1CN(c2ccc(Oc3ccccc3)cc2)c2nc3c(c(=O)[nH]c(=O)n3C)n2C1 (stereo unspecified)	18µM	26µM	–	–	–	–
CCCCn1nnnc1C1(C)CCC(=O)N1CCCn1ccnc1 (stereo unspecified)	21µM	16µM	?	?	–	13µM
COc1ccc(S(=O)(=O)N(C)c2ccc(C(=O)NCc3ccco3)cc2)cc1	?	?	–	–	·	·
COc1ccc(-c2c3c(nc4sc(C(=O)Nc5ccccc5)c(N)c24)CCC3)cc1	–	?	–	–	?	–
COc1nc(-c2ccccc2)cc(C(F)(F)F)n1	–	–	–	–	–	–
COc1ccc(C)cc1NC(=O)COC(=O)c1ccc(OCc2ccc(Cl)cc2Cl)c(OC)c1	18µM	16µM	–	–	–	–
O=C(Nc1ccc(Br)cc1F)c1ncoc1-c1ccco1	–	–	·	·	–	–
CCC(=O)Nc1ccc(N2CCCCC2)cc1	?	–	–	–	–	–
CCOC(=O)Cn1nc(-c2ccc(F)cc2)oc1=O	–	–	–	–	–	–
CCOC(=O)c1sc(NC(=O)Nc2ccccc2)cc1C	23.1µM	25.9µM	?	?	?	?
O=C(CNC(=S)N(Cc1ccccc1Cl)C1CCCC1)NCCN1CCOCC1	–	–	–	–	–	–
Cn1cc(S(=O)(=O)c2ccccc2)c(=O)c2cc(F)c(N3CCCCCC3)cc21	?	?	·	·	–	–
CC(Nc1cc(N2CCN(S(C)(=O)=O)CC2)ccc1[N+](=O)[O-])c1ccccc1 (stereo unspecified)	?	16.4µM	–	–	?	–
COc1cccc(-c2cnc(C(O)c3ccc(C)c(F)c3)[nH]2)c1 (stereo unspecified)	–	–	–	–	–	–
COC(=O)c1c(C)oc2ccc(N(C(=O)c3ccncc3)S(=O)(=O)c3ccccc3)cc12	?	23µM	–	–	–	?
CCCCN(C)CCCNC(=O)/C=C1\Sc2ccccc2NC1=O	–	–	–	–	?	–
COC(=O)c1ccc2c(=O)n(CCCCCC(=O)NCCc3ccccc3)c(=O)[nH]c2c1	?	18.4µM	·	·	–	–
CCOC(=O)C(C)(C)N(Cc1cccc(C)c1)S(=O)(=O)c1cccc([N+](=O)[O-])c1	?	?	–	–	7.3µM	16µM
O=C(O)/C=C/c1cn(Cc2ccccc2)nc1-c1ccc(Cl)cc1	–	–	–	–	–	–
SMILES	TDP1 cell CPT	TDP1 cell noCPT	HT1080-NT tox	HT1080 IDH1KD tx	KB-V1 cytotox	KB-3-1 tox
C(=C\c1cnc2ccccc2n1)/c1ccc2c(c1)OCO2	?	?	·	·	–	?
Cn1cc([N+](=O)[O-])c(C(=O)Nc2ccc(Br)cn2)n1	–	–	11µM	7.1µM	?	?
CCOC(=O)/C(=N\Nc1cccc(C(F)(F)F)c1)N(CCOC)CCOC	?	?	–	–	23µM	–
O=[N+]([O-])c1ccc(O)c(-c2nc(-c3ccccc3)c(-c3cccs3)[nH]2)c1	21µM	18µM	?	?	–	–
Cc1cccc(OCC(=O)NCc2ccc3c(c2)CCN3C(=O)c2ccc(Cl)cc2)c1	–	–	·	·	–	–
O=C(O)CC1(CC(=O)N2CCOCC2)CCCC1	–	–	–	–	–	–
O=C(CSc1nc(-c2ccccc2)cs1)NCc1ccco1	–	?	–	–	?	–
COc1cc(-c2nc3ccc(C)cn3c2Nc2ccc(Cl)cc2)ccc1O	16.4µM	18.4µM	·	·	–	–
COc1ccc(-c2nc(CN3CCN(c4ccccc4OC)CC3)c(C)o2)cc1	?	?	–	–	?	–
CN(C)S(=O)(=O)c1ccc(S(=O)(=O)N(Cc2ccco2)Cc2ccccc2Cl)cc1	21µM	16µM	–	–	–	–
O=C(NCc1cccnc1)[C@@H]1CC=C[C@@H]2CCN(C3CCCCC3)C(=O)[C@@H]21	–	–	·	·	–	–
COc1ccc(/C=N/NC(=O)CN2CCCc3ccccc32)c(OC)c1	–	?	–	–	?	–
O=S1(=O)c2ccccc2N(Cc2ccc(Cl)cc2F)c2ccccc21	?	?	·	·	–	–
CCOC(=O)c1c(NC(=O)CSc2ncnc3ccccc23)sc(C(C)=O)c1C	8.2µM	9.2µM	–	–	?	–
O=S(=O)(NC1CC2CCC1C2)c1ccc(Br)s1 (stereo unspecified)	?	23.1µM	–	–	–	–
Cc1nn(-c2ccccc2)c2sc(C(=O)Nc3cccc(Cl)c3)cc12	?	23.1µM	·	·	?	–
COCCNC(=O)CCCn1c(=O)[nH]c2ccsc2c1=O	–	–	·	·	?	–
C/C(=N\NC(=O)c1ccc(C)cc1)c1c(C)[nH]n(-c2ccccc2)c1=O	4.61µM	4.11µM	?	14.6µM	?	?
O=C(O)c1ccc(C=NNC(=O)c2cccc3ccccc23)cc1	–	?	–	–	–	–
Cc1cc(C(=O)COc2cccc3cccnc23)c(C)n1C	–	?	–	–	16µM	–
COC(=O)c1ccc(C2c3c(oc4ccc(C)cc4c3=O)C(=O)N2Cc2ccc3c(c2)OCO3)cc1 (stereo unspecified)	–	–	·	·	–	–
Cn1ncc(N=Cc2c(O)ccc3ccccc23)c1C(=O)Nc1cccc(Cl)c1	?	23µM	–	–	?	?
